# 14-3-3 PPI = modulators of 14-3-3 gamma protein binding, primary screen, biochemical, fluorescence polarization; 14-3-3 protein gamma (Homo sapiens), P61981; FP, 14-3-3gamma / TMR-pS259-Raf peptide binding; inhibition, % at 40 µM; 160,000 tested, 0.19% active; in the data active means inhibition above about 30%
# Target sequence (P61981 whole entry, looked up): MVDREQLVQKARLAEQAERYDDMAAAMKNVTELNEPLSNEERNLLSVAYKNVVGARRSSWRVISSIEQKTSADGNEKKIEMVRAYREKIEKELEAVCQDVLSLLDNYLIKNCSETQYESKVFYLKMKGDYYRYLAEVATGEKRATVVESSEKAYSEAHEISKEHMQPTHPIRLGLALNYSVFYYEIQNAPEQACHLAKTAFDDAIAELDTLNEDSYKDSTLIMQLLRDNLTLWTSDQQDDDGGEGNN
# Numbers stand for hits; – = inactive; ! = not active in a repeat. Shown is part of a subset that was picked to be rich in hits.
SMILES,14-3-3 PPI
CCOc1nc(C)ccc1-c1noc(C)n1,–
COc1ccc(/C(O)=C2/C(=O)C(=O)N(CCCN(C)C)C2c2ccc(Cl)cc2)cc1OC (stereo not drawn),–
CCCCCc1ccc(-c2ccc(O)cc2)cc1C,–
CCOc1ccc([N+](=O)[O-])cc1C1Nc2ccccc2-c2nnc(SC)nc2O1 (stereo not drawn),38.3
CCOc1ccc(NC(=O)c2ccc3c(=O)n(-c4ccccc4)c(=S)[nH]c3c2)cc1,–
CC1=C(C(=O)OCc2ccccc2)C(c2ccc([N+](=O)[O-])cc2)CC(=O)N1 (stereo not drawn),–
CCOC(=O)C1=C(C)N(Cc2ccccc2)C(=O)NC1c1ccccc1F (stereo not drawn),–
CCOC(=O)Cc1ccc(NCc2cccs2)cc1,–
CC(C)c1ccc(S(=O)(=O)N2CCN(Cc3ccccc3F)CC2)cc1,–
CCN1/C(=C/c2ccc3cc(OC)ccc3[n+]2CC)Sc2ccc(C)cc21,42
CCCCNc1ncc(C(C)=O)c2ccccc12,–
Cc1cccc(C)c1NC(=O)c1c(Cl)nc(Cl)c(Cl)c1Cl,–
CCn1c(CSc2nccn2C)nc2cc(C(=O)O)ccc21,56.6
Cc1ccccc1Nc1c(-c2ccccn2)nc2cccc(C)n12,–
CC1=NN(c2ccc([N+](=O)[O-])cc2)C(c2ccco2)C1 (stereo not drawn),–
C=CCSc1nnc2c(n1)OC(c1ccc(C(=O)OC)cc1)Nc1ccccc1-2 (stereo not drawn),–
Fc1cccc(C2C=C(c3cccs3)Nc3nnnn32)c1 (stereo not drawn),63.4
CCOC(=O)c1cnc2c(C#N)cnn2c1-c1ccccc1,–
Cc1ccc(N2C(=O)c3cccc4c(Cl)ccc(c34)C2=O)cc1,–
CC1=C(C(=O)OCCOc2ccccc2)C(c2cccc([N+](=O)[O-])c2)NC(=O)N1C (stereo not drawn),–
O=C1c2ccccc2-c2ncnc3cccc1c23,–
CCCOCCOC(=O)c1[nH]c2c(c1C)C(=O)CC(c1cc(OC)ccc1OC)C2 (stereo not drawn),–
Cc1ccc(C(=O)NCC(C)(C)O)cc1,66.7
CCCOc1cccc(C(=O)Nc2c[nH]c(=O)[nH]c2=O)c1,–
C=COCCN1CCOCC1,–
SMILES,14-3-3 PPI
CCCCN(CCCNc1ncnc2nc[nH]c12)c1ccccc1,–
CC1(C)Cc2c(sc3c2c(=N)n(Cc2ccco2)c(=O)n3CC(=O)Nc2ccccc2)CO1,–
Cc1cccc(C2C=C(c3ccc(Br)s3)Nc3nnnn32)c1 (stereo not drawn),48.1
C=CCSc1nnc2c(n1)OC(c1ccc([N+](=O)[O-])cc1)Nc1ccccc1-2 (stereo not drawn),–
Cc1ccc(C(=O)CSc2n[nH]c(-c3ccco3)n2)cc1,–
COC(=O)C1=C(N)Oc2cc(C)n(Cc3cccnc3)c(=O)c2C1c1cccc(OC)c1OC (stereo not drawn),–
CCOc1ccc(C(=O)Nc2ccc(N3CCOCC3)c(Cl)c2)cc1,–
Oc1ccc(NCc2cccs2)cc1,52
CN(C)c1ccc(N=Cc2nc(-c3ccccc3)oc2O)cc1,111.9
O=C(Nc1cccnc1Cl)c1cnn2c(C(F)(F)F)cc(-c3ccc(Br)cc3)nc12,–
CCCCSc1nnc2c(n1)OC(c1cc(OC)c(OC)c(OC)c1)Nc1ccccc1-2 (stereo not drawn),42
CCCC1CC(CSC(=N)N)OC1=O (stereo not drawn),–
CCn1c2ccc(Cl)cc2c2nc3ccccc3nc21,–
O=C(CNC(=O)c1cn(-c2ccccc2)nc1-c1ccc(Br)cc1)c1ccccc1,–
O=C(C1CCC1)N1CCc2cc(S(=O)(=O)NCc3ccccc3Cl)ccc21,–
COc1ccc(NC(=O)C2(C)CC3c4ccccc4C2c2ccccc23)cc1 (stereo not drawn),55.3
O=C(C1CCN(S(=O)(=O)c2cnc[nH]2)CC1)N1CCN(c2ncccn2)CC1,–
CC(=O)Nc1ccc(Nc2ccccc2)c2c1C(=O)c1ccccc1C2=O,–
CCc1ccccc1N(C)S(=O)(=O)c1ccc2[nH]cc(C(=O)NCCc3ccccc3)c(=O)c2c1,–
COc1ccc(CCCc2n[nH]c(=S)o2)cc1C,–
CCOc1cc(C2Nc3ccccc3NC3=C2C(=O)CC(c2cccs2)C3)cc(Br)c1O (stereo not drawn),–
CCc1nnc(NS(=O)(=O)c2ccc(NC(=O)c3ccc(S(=O)(=O)N4CCCCC4)cc3)cc2)s1,–
O=C(CCSc1ccccc1)Nc1cccc(-c2nc3ccccc3s2)c1,–
Cc1cccc(N(C)S(=O)(=O)c2ccc3nc(-c4ccccc4)[nH]c3c2)c1,–
CCC(=O)Nc1cccc(-c2cn3cccc(C)c3n2)c1,31
SMILES,14-3-3 PPI
CSc1nnc2c3cc(F)ccc3n(Cc3ccccc3)c2n1,113
Cc1ccc(C(=O)NCCNC(=O)c2ccncc2)cc1,–
Cc1cccc(C)c1N1C(=O)c2ccc([N+](=O)[O-])c3c([N+](=O)[O-])ccc(c23)C1=O,–
CCCOC(=O)c1ccc(NC(=O)C2C3CCC(C3)C2C(=O)O)cc1 (stereo not drawn),–
COc1cccc(C2CC(c3cccs3)=NN2C(=O)CSc2nc3ccccc3o2)c1OC (stereo not drawn),–
O=C(NCc1cccnc1)c1cc(S(=O)(=O)N2CCOCC2)ccc1F,–
Cc1cccc(NC(=O)c2c(-c3ccccc3Cl)noc2C)c1NC(=O)c1ccccc1,–
CCN1/C(=C/c2ccc3cc(OC)ccc3[n+]2CC)Sc2ccc(Cl)cc21,–
CCc1nc(C)ccc1OCC(=O)O,74!
CCC(=O)OCCNc1ccc2noc3c2c1C(=O)c1ccccc1-3,141
COCCCNC(=O)c1c[nH]c2ccc(S(=O)(=O)N(C)c3c(C)cccc3C)cc2c1=O,–
N#Cc1ccccc1Sc1ccccc1C(=O)Nc1ccccc1C(F)(F)F,–
CCOC(=O)CC(NC(=O)c1ccc([N+](=O)[O-])c(C)c1)c1ccc(OC)cc1 (stereo not drawn),–
CC(=O)c1cccc(NC(=O)C2CCN(S(=O)(=O)c3cccs3)CC2)c1,–
Fc1ccc(-c2cnc3ccccc3n2)cc1,–
COc1cccc(CNC(=O)CCS(=O)(=O)c2ccc3c(c2)CC(C)N3C(C)=O)c1 (stereo not drawn),–
CCc1ccccc1N(C)S(=O)(=O)c1ccc2[nH]cc(C(=O)O)c(=O)c2c1,62.9
CN(c1ccccc1)C(C(=O)NC1CCCCC1)c1ccc(Cl)cc1 (stereo not drawn),–
O=C(NCCN1CCOCC1)c1cccn2c(=O)c3cc4ccccc4cc3nc12,–
Cc1nn(C)c(C)c1S(=O)(=O)Nc1ccc(Cl)cc1,–
CCN1C(=O)c2cccc3c(S(=O)(=O)N4CCCC4)ccc1c23,–
Cc1[nH]c(=O)[nH]c(=O)c1NCCO,–
COc1cc(NS(=O)(=O)c2ccc(NC(=O)c3ccc4c(c3)c(C)c(C)n4C)cc2)ncn1,–
CCCCN(C)C(=O)c1c[nH]c2ccc(S(=O)(=O)N(C)c3ccccc3CC)cc2c1=O,–
CCCSc1nnc2c(n1)OC(c1ccco1)Nc1ccccc1-2 (stereo not drawn),–
Cc1ccc(Cn2c(=O)n(-c3cccc(C)c3)c(=O)c3ccccc32)cc1,–
COc1ccc(N2CCN(CCNC(=O)c3cccn4c(=O)c5ccc(Cl)cc5nc34)CC2)cc1,–
CC(=O)N1N=C(c2ccc(Cl)cc2)OC12CCCC2,–

# Screening data as filed in PubChem BioAssay.
